Each structure is given as a SMILES string. Among all 2,300 compounds or so, about 1,200 (52%) were called active. Another 34% or so got no clear call; they are omitted. The call rests on the fitted dose curve; in most records, active means well fitted inhibition curve with a large enough effect; inconclusive means small, poorly fitted or top-dose-only effect, or effect the other way; inactive means no such curve, though single readings can be large or run the other way. The set was probably picked from earlier hits. The list shows a part of the results.
Potency means the concentration at half of the fitted maximal effect.

The nature of this test: Confirmation screen for delayed death inhibitors of the malarial parasite plastid, 48 hour incubation. Further: nearly all actives have a fitted effect of over 65% in size. The following applies: P. falciparum-infected erythrocytes, luciferase growth; series mostly up to 28.7 µM. The method, boiled down:
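Erythrocytes infected with luciferase-expressing P. falciparum (2% hematocrit, 0.1% parasitemia) incubated with compounds 48 hours at 37 C, 5% CO2, in RPMI/Albumax. Growth inhibition scored as reduced luminescence after detection reagent.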
Consider `CCN(CCN1CCCC1)C(=O)c1cc(COc2ccccc2SC)on1`, for which the Potency is 15.8 µM (active). As to `CCCCNC(=O)c1onc(CSc2ccc(Cl)cc2)c1C(=O)O`, the Potency entry was “inactive”. Under `Cc1c(C#N)c(NC(=O)CCl)n(Cc2cccs2)c1C` stands 3.98 µM (active); under `COc1cccc(C(=O)/C=C/c2ccc(OCC#N)c(OC)c2)c1`, 10 µM (active); under `O=C(Nc1ccccc1C(=O)Nc1ccccc1C(=O)O)c1ccccc1`, “inactive”. For the molecule `O=S(=O)(Nc1cccc2ncccc12)c1cccs1`, the Potency was 4.47 µM (active).

As to `Cn1nccc1C(=O)N1CCc2c([nH]c3ccccc23)C1c1ccc(F)cc1` (configuration not stated), the Potency is 7.94 µM (active). For `COc1cc(/C=C/C(=O)c2ccc(NS(=O)(=O)c3ccc(C)cc3)cc2)ccc1OC(F)F`, the Potency was 12.6 µM (active). On to `O=C(NCc1ccc2c(c1)OCO2)c1nc(S(=O)(=O)Cc2ccccc2F)ncc1Cl`, for which the Potency result was “inactive”.

`CCCC(=O)N1CCN(c2ccc(NC(=O)c3ccc([N+](=O)[O-])o3)cc2)CC1`: the Potency was 7.08 µM (active). Regarding `COc1cc(OC)c(OC)cc1CN1CCN(C(=O)c2cccc3ccccc23)CC1`, the Potency was 12.6 µM (active). To `COc1ccccc1N(Cc1ccccc1)S(=O)(=O)c1cccc(C(=O)Nc2cc(C)ccn2)c1` belongs 11.2 µM (active). Under `COc1ccccc1-n1nnnc1S(=O)(=O)Cc1ccc(Cl)cc1` stands 12.6 µM (active); under `COc1cccc(Nc2ccc(N3CCCCC3)cc2)c1OC`, 6.31 µM (active). Under `CC(c1ccco1)N(C(=O)c1cc(Cl)cc(Cl)c1)c1ccccn1` (configuration not stated) stands 11.2 µM (active); under `CCOC(=O)c1cc(-c2ccc(C)cc2)n(CCC(=O)NCCN(C)C)c1C`, 11.2 µM (active); under `CC1=CC(=O)O[C@@H]1[C@@]1(C)C[C@H]2OC(=O)C[C@H]3[C@@H](C)C(=O)C(O)=C1[C@@]23CO`, “inactive”. Regarding `O=C(c1ccccc1)N1CCCC(c2ccc(Cl)cc2)=N1`, the Potency is 15.8 µM (active). Turning to `Clc1ccc2nc(-c3ccccn3)c(Nc3ccc4c(c3)OCO4)n2c1`, the Potency was 11.2 µM (active).

As for `Cc1ccc(-c2nc(CSc3nc4ccccc4c(=O)n3CCO)cs2)cc1`, the Potency entry is “inactive”. To `Cc1ccccc1NC(=O)Cc1nnc(SCC(=O)NC2CCCCC2)n1C` belongs “inactive”; to `COc1ccc(NS(=O)(=O)c2ccc(N3CCOCC3)c(NC(=O)c3ccc(OC)cc3)c2)cc1`, 11.2 µM (active); to `O=C(c1ccc([N+](=O)[O-])cc1)n1nc(-c2ccccc2)nc1NCc1ccc(F)cc1`, “inactive”. Regarding `COc1ccc(NC(=O)CCCn2nc(C)c3c(C)n(-c4ccccc4)nc3c2=O)cc1`, the Potency was 11.2 µM (active). Regarding `O=C(NC1CCN(Cc2ccccc2)CC1)C1CCN(c2nnc(-n3cccc3)s2)CC1`, the Potency is 10 µM (active).

`Cc1nn(-c2ccccc2)c(N2CCCC2)c1/C=N/NC(=S)Nc1ccccc1F`: the Potency was 12.6 µM (active). For the molecule `O=C(O)c1nn(CCOc2ccc(Cl)cc2Cl)c(=O)c2ccccc12`, the Potency entry was “inactive”. Under `O=C(N1CCOCC1)N1c2ccccc2Sc2ccccc21` stands “inactive”; under `COc1ccc(-c2cc(C(=O)N/N=C/c3ccc4c(c3)OCO4)c3ccccc3n2)c(OC)c1`, 7.94 µM (active); under `CO[C@H]1OC2O[C@@]3(C)CC[C@H]4[C@H](C)CC[C@@H]([C@H]1C)[C@@]24OO3` (some centres not stated), 0.0708 µM (active). As to `COc1ccc(C)cc1-n1c(SCC(=O)Nc2cc(C)on2)nc2sc(C)c(C)c2c1=O`, the Potency was 2.51 µM (active). Under `Cc1nn(C(C)C(=O)NCCC2=CCCCC2)c(=O)c2nn(-c3ccccc3)c(C)c12` (configuration not stated) stands 12.6 µM (active).

The values above are taken from PubChem BioAssay AID504850 (National Center for Advancing Translational Sciences (NCATS), 2011).
